Source: PubChem BioAssay (NCI)
This is part of a sample that, as a whole, favours compounds with a hit. Of some 79,000 tested, about 15% had one in any assay. A number with no mark means an inactive call. Calls of active or inactive are those of the source. No stated cut-off is given here; in the data, active means growth inhibition above about 70%; inactive means the rest.

Tests used:
[1] = NCI Yeast Anticancer Drug Screen. Data for the rad50 strain (AID 155);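 further: 0% = growth of vehicle-only cultures of the same strain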; details: S. cerevisiae rad50 strain growth inhibition, stronger effect = higher value
Summary of the method: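 Yeast carrying a defined DNA repair defect were exposed to test compounds, and growth was compared with vehicle-treated controls to give percent inhibition.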

[2] = NCI Yeast Anticancer Drug Screen. Data for the mec2-1 strain (AID 157); details: S. cerevisiae mec2-1 strain, stronger effect = higher value
Summary of the method: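 Readout is yeast growth inhibition, normalised to vehicle-treated controls, in the mec2-1 strain exposed to compound.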

[3] = NCI Yeast Anticancer Drug Screen. Data for the sgs1 mgt1 strain (AID 161);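 further: 0% = growth of cultures given vehicle only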; details: S. cerevisiae sgs1 mgt1 strain, stronger effect = higher value
Summary of the method: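 Compounds are added to genetically altered yeast, and growth is compared with cultures given vehicle alone to give percent inhibition.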

[4] = NCI Yeast Anticancer Drug Screen. Data for the cln2 rad14 strain (AID 165);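 further: 0% = growth equal to vehicle treated cultures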; details: S. cerevisiae cln2 rad14 strain, stronger effect = higher value
Summary of the method: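 Relative to vehicle controls, growth inhibition of compound-treated cln2 rad14 yeast was recorded.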

[5] = NCI Yeast Anticancer Drug Screen. Data for the bub3 strain (AID 167); details: S. cerevisiae bub3 mutant strain, stronger effect = higher value
Summary of the method: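 Compounds were applied to a genetically altered yeast strain carrying a cell-cycle control defect. Growth inhibition was scored against vehicle-treated controls.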

[6] = NCI Yeast Anticancer Drug Screen. Data for the mlh1 rad18 strain (AID 175); details: S. cerevisiae mlh1 rad18 strain growth inhibition, stronger effect = higher value
Summary of the method: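 Test agents were incubated with a yeast strain of defined genotype (DNA damage repair defect). Inhibition of growth was derived by comparison with vehicle-exposed cultures.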

[7] = at 5.0 µM (retest, dose inferred, filed as 0.5)
[8] = at 50.0 µM (retest, dose inferred, filed as 5.0)

Compound	growth inhibition [1, 7]	growth inhibition [1, 8]	growth inhibition ([1]; at 50.0 µM)	growth inhibition [2, 7]	growth inhibition [2, 8]	growth inhibition ([2]; at 50.0 µM)	growth inhibition [3, 7]	growth inhibition [3, 8]	growth inhibition ([3]; at 50.0 µM)	growth inhibition [4, 7]	growth inhibition [4, 8]	growth inhibition ([4]; at 50.0 µM)	growth inhibition [5, 7]	growth inhibition [5, 8]	growth inhibition ([5]; at 50.0 µM)	growth inhibition [6, 7]	growth inhibition [6, 8]	growth inhibition ([6]; at 50.0 µM)
CCCCCCCCCCCC(=O)OCCOC(=O)CCCCCCCCCCC	-8%	-5%	-5.95%	-1%	-12%	-11.3%	-22%	-7%	-20.6%	1%	-5%	-4%	2%	-12%	-3.35%	3%	-6%	7.4%
CC(CN(C)C)C(=O)/C=C/c1c(Cl)cccc1Cl (stereo not given)	2%	88% (active)	86.7% (active)	8%	96% (active)	46.4%	11%	94% (active)	90.2% (active)	2%	44%	29.4%	-1%	92% (active)	74.9% (active)	3%	97% (active)	96.5% (active)
Cc1ccc([Si](O)(c2ccc(C)cc2)c2ccc(C)cc2)cc1	85% (active)	92% (active)	95.2% (active)	78% (active)	94% (active)	93% (active)	71% (active)	-27%	93.5% (active)	67%	90% (active)	93.6% (active)	75% (active)	92% (active)	86.3% (active)	84% (active)	93% (active)	94.4% (active)
Oc1cc(Br)cc2cccnc12	99% (active)	99% (active)	87.7% (active)	98% (active)	99% (active)	92% (active)	98% (active)	99% (active)	84.3% (active)	99% (active)	99% (active)	89.5% (active)	99% (active)	99% (active)	88.7% (active)	99% (active)	99% (active)	83.8% (active)
Cn1cc(NC(=O)Nc2cc(C(=O)Nc3cc(C(=O)Nc4cc(S(=O)(=O)O)c5cc(S(=O)(=O)O)cc(S(=O)(=O)O)c5c4)n(C)c3)n(C)c2)cc1C(=O)Nc1cc(C(=O)Nc2cc(S(=O)(=O)O)c3cc(S(=O)(=O)O)cc(S(=O)(=O)O)c3c2)n(C)c1	35%	90% (active)	86% (active)	20%	80% (active)	66.8%	21%	77% (active)	64.2%	32%	48%	60.5%	30%	92% (active)	77.5% (active)	26%	83% (active)	87% (active)
CC(=O)OC1=CC2(OC(C)=O)CC(C)(C)C1C1C(=O)C=CC(=O)C12 (stereo not given)	8%	14%	53.1%	-8%	10%	65.3%	0%	13%	68.2%	3%	-10%	33.9%	4%	14%	73.8% (active)	5%	21%	17.1%
CN(/N=C/C(O)C(O)C(O)CO)c1ccccc1 (stereo not given)	20%	97% (active)	98% (active)	3%	99% (active)	98.5% (active)	9%	99% (active)	98.5% (active)	14%	98% (active)	98.5% (active)	36%	99% (active)	98.5% (active)	47%	99% (active)	98.8% (active)
CCN(CC)CCOc1ccc(/C(C#N)=C/c2ccc3ccccc3c2)cc1	38%	99% (active)	99.5% (active)	30%	99% (active)	99.5% (active)	73% (active)	100% (active)	99.2% (active)	28%	99% (active)	99.5% (active)	53%	99% (active)	99.4% (active)	35%	99% (active)	99.2% (active)
CCCCCCCn1ccnc1NCCCCCCCCCCNc1nccn1CCCCCCC	-3%	98% (active)	99.3% (active)	-5%	98% (active)	99.6% (active)	-6%	99% (active)	47.4%	-4%	98% (active)	93.9% (active)	1%	98% (active)	94.5% (active)	-1%	98% (active)	98.9% (active)
C[n+]1c(/C=C/c2ccc(N3CCCC3)cc2)sc2ccccc21	76% (active)	98% (active)	98.6% (active)	37%	99% (active)	99.2% (active)	95% (active)	99% (active)	98.5% (active)	60%	98% (active)	98.8% (active)	46%	98% (active)	98.2% (active)	85% (active)	98% (active)	98.8% (active)
